# From PubChem BioAssay (Tox21)
# Records with an inconclusive call do not appear. Entries that show only a call come without a potency. A number with no mark means an inactive call. Active and inactive are the calls of the source. Unless noted, calls come from the whole dose curve; as a rule, active = well fitted curve in the direction sought with a large enough effect in the repeat runs; inconclusive = weak or mixed curves; inactive = no such curve, though single readings can be large; an effect the other way counts as inactive or inconclusive.
# Columns and labels:
# [1] = qHTS assay to identify small molecule antagonists of the retinoid acid receptor (RAR) signaling pathway - cell viability counter screen (AID 1159551); note: nearly all actives have a fitted effect of over 35% in size
# Summary of the method: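 In this counter screen, the RARE-luciferase line C3RL4 was exposed for 6 h at 37 C and 5% CO2 to compounds with retinol at 1 uM final. Cellular ATP, read by luminescence, served as the viability measure.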
# [2] = qHTS assay to identify small molecule antagonists of the estrogen related receptor (ERR) signaling pathway from Tox21 library - cell viability counter screen (AID 1224834); note: nearly all actives have a fitted effect of over 30% in size; note: potency is the fitted concentration of half-maximal effect
# Summary of the method: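 Counter screen run in ERR cells (2,000 cells/well): cells pre-incubated 6 h, then treated with compounds for 17.5 h at 37 C. Fluorescence was read 30 min after CellTiter-Fluor addition.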
# [3] = biological target: Luciferin 4-monooxygenase (Photinus pyralis) (UniProt P08659); assay: qHTS assay to identify small molecule inhibitors of firefly luciferase (AID 1224835); note: series mostly up to about 120 µM; nearly all actives have a fitted effect of over 25% in size
# Summary of the method: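 Quantitative HTS format; KM concentrations of both substrates. Purified P. pyralis FLuc activity quantified from luminescence images.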
# [4] = qHTS assay to identify small molecule agonists of the constitutive androstane receptor (CAR) signaling pathway - cell viability counter screen (AID 1224836); note: series mostly up to about 92 µM; nearly all actives have a fitted effect of over 45% in size
# Summary of the method: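 HepG2-CYP2B6-hCAR, 2500 cells/well, 4 h pre-incubation; cpd 15 conc + PK11195 0.75 uM final; 23 h, 37 C/5% CO2; CellTiter-Fluor, fluorescence.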
# [5] = qHTS assay to identify small molecule antagonists of the constitutive androstane receptor (CAR) signaling pathway - cell viability counter screen (AID 1224837); note: series mostly up to about 92 µM; nearly all actives have a fitted effect of over 45% in size
# Summary of the method: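 CITCO at 50 nM final was added alongside compounds (15 concentrations) to double-stable hCAR/CYP2B6-2.2kb HepG2 cells. Following 23 hr at 37 C, cell viability was quantified by CellTiter-Fluor fluorescence intensity.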
# [6] = biological target: Nuclear receptor subfamily 1 group I member 3 (Homo sapiens) (UniProt Q14994); assay: qHTS assay to identify small molecule antagonists of the constitutive androstane receptor (CAR) signaling pathway (AID 1224838); note: nearly all actives have a fitted effect of over 40% in size
# Summary of the method: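 Inhibition of CITCO-driven (50 nM final) CYP2B6 reporter expression is measured in HepG2 cells stably carrying hCAR. Fifteen compound concentrations are applied for 24 h at 37 C, followed by luciferase luminescence.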
# [7] = biological target: Nuclear receptor subfamily 1 group I member 3 (Homo sapiens) (UniProt Q14994); assay: qHTS assay to identify small molecule agonists of the constitutive androstane receptor (CAR) signaling pathway (AID 1224839); note: series mostly up to about 92 µM; nearly all actives have a fitted effect of over 15% in size
# Summary of the method: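 HepG2-CYP2B6-hCAR cells, 2500/well, 4 h pre-incubation; compounds 15 conc.; PK11195 0.75 uM final; 24 h, 37 C/5% CO2; ONE-Glo luciferase read.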
# [8] = qHTS assay to identify small molecule antagonists of the estrogen related receptor signaling pathway with the pleiotropic PPARgamma coactivator (PGC) from Tox21 10K library - cell viability counter screen (AID 1224840; active = well fitted cell-killing curve with a large enough effect in the repeat runs, not every such curve was filed as active; note: nearly all actives have a fitted effect of over 40% in size)
# Summary of the method: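 Readout: fluorescence intensity from CellTiter-Fluor after 30 min at 37 C/5% CO2. Preceded by 17.5 h treatment of PGC/ERR cells with DMSO-dissolved compounds, added 6 h post-seeding.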
# [9] = qHTS assay to identify small molecule agonists of the hypoxia (HIF-1) signaling pathway - cell viability counter screen (AID 1224844; calls by dose curve; note: nearly all actives have a fitted effect of over 50% in size)
# Summary of the method: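 In this counter screen, HRE-bla ME-180 cell viability after 17 hrs of compound exposure at 37C was read by CellTiter-Glo luminescence, multiplexed with the beta-lactamase reporter measurement.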
# [10] = qHTS assay to identify small molecule agonists of H2AX (AID 1224845; active = well fitted activation curve with a large enough effect in the signal ratio in the repeat runs, not every such curve was filed as active; the % refers to the signal ratio)
# Summary of the method: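 Wild-type CHO-K1 cells plated overnight, then exposed 3 hr at 37C to compounds at 15 concentrations (0.76% DMSO). Lysed, then HTRF anti-pH2AX(S139)-cryptate/anti-H2AX-d2 detection after 24 hr at room temperature; emissions 665 and 620 nm.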
# [11] = biological target: Thyrotropin receptor (Homo sapiens) (UniProt P16473); assay: qHTS assay to identify small molecule agonists of the thyroid stimulating hormone receptor (TSHR) signaling pathway (AID 1224843; calls by dose curve; note: nearly all actives have a fitted effect of over 45% in size)
# Summary of the method: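 Compounds are titrated over 15 concentrations, in triplicate, onto TSHR-HEK293 cells seeded at 800/well. Plates sit 30 min at room temperature before cAMP-d2 and anti-cAMP cryptate are added; signal is read after a further hour.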
# [12] = qHTS assay to identify small molecule antagonists of the estrogen related receptor signaling pathway with the pleiotropic PPARgamma coactivator (PGC) from Tox21 10K library (AID 1224841; call rule not given here; note: actives are mostly falling curves and most rising ones were filed inactive; nearly all actives have a fitted effect of over 50% in size; note: potency is the fitted concentration of half-maximal effect; for activity, negative = inhibition: series mostly up to about 92 µM)
# Summary of the method: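 One-Glo luminescence, measured after half an hour at room temperature, quantified reporter output of PGC/ERR cells. These had been plated at 2,000 per well, incubated 6 h, dosed with compounds in DMSO, then kept 18 h at 37 C.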
# [13] = qHTS assay to identify small molecule agonists of the estrogen related receptor signaling pathway with the pleiotropic PPARgamma coactivator (PGC) from Tox21 10K library (AID 1224842); note: nearly all actives have a fitted effect of over 15% in size
# Summary of the method: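 PGC/ERR reporter cells (NTP line) were seeded 2,000 per well, rested 6 h at 37 C/5% CO2, then pin-dosed with compounds in DMSO for 18 h at 37 C; luciferase read by One-Glo luminescence after 30 min at room temperature.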
# Sequence of Nuclear receptor subfamily 1 group I member 3 (Homo sapiens) (Q14994 whole entry, looked up): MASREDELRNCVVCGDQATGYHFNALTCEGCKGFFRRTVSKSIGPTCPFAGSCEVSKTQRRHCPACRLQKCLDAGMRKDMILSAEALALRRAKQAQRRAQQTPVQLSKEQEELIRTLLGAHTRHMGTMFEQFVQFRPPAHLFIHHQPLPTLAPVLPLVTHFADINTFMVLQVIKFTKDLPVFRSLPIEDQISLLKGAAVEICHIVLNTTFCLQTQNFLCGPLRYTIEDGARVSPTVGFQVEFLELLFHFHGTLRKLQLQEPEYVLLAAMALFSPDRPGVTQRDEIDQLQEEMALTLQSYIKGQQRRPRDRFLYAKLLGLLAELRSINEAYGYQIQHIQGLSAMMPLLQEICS
# Sequence of Thyrotropin receptor (Homo sapiens) (P16473 whole entry, looked up): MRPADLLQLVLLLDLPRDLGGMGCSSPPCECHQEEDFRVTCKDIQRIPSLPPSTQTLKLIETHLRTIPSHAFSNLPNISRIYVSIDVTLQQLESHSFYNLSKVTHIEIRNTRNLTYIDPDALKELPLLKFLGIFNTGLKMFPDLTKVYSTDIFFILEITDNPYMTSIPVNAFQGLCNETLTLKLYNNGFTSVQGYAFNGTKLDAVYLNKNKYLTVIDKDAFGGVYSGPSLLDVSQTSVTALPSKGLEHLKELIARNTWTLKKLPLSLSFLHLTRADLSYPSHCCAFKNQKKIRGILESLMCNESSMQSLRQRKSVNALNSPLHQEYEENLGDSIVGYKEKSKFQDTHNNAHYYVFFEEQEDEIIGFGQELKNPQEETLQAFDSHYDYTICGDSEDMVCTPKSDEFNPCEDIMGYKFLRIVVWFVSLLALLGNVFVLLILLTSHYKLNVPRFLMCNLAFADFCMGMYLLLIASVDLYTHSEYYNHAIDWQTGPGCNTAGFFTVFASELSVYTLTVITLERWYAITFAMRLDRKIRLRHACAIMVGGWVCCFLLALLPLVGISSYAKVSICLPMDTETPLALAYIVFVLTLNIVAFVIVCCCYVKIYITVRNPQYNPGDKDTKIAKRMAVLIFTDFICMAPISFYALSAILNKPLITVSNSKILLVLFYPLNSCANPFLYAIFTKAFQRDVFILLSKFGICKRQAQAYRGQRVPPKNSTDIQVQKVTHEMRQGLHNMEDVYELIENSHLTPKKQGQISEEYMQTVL
# Sequence of Luciferin 4-monooxygenase (Photinus pyralis) (P08659 whole entry, looked up): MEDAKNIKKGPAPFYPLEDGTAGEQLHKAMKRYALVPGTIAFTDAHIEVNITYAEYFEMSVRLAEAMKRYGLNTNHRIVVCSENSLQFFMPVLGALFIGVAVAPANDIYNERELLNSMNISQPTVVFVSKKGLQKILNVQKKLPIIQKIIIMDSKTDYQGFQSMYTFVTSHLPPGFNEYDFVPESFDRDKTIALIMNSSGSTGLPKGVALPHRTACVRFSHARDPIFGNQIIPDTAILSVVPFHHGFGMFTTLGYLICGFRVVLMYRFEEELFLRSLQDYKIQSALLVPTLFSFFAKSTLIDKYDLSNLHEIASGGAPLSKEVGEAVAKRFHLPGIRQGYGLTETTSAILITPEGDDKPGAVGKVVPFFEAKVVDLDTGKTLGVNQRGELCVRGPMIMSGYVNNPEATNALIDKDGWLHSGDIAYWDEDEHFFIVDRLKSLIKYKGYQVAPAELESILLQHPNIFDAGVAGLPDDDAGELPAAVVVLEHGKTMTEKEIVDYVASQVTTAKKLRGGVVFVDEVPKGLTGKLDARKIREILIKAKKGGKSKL
compound,measurement,setting,value
CC(C)CC(C)(N)C#N (configuration not stated),outcome,[1],inactive
same,Potency,[2],inactive
same,Potency,[3],inactive
same,outcome,[4],inactive
same,outcome,[5],inactive
same,Potency,[6],inactive
same,Potency,[7],inactive
same,outcome,[8],inactive
same,Potency,[9],inactive
same,Potency,[10],inactive
CCCCN(CCC(=O)OCC)C(C)=O,outcome,[1],inactive
same,Potency,[2],inactive
same,Potency,[3],inactive
same,outcome,[4],inactive
same,outcome,[5],inactive
same,Potency,[6],inactive
same,Potency,[7],inactive
same,Potency,[11],inactive
same,Potency,[9],inactive
same,Potency,[10],inactive
CC(=O)N[C@H]1[C@H]([C@H](O)[C@H](O)CO)OC(C(=O)O)=C[C@@H]1N=C(N)N,outcome,[1],inactive
same,Potency,[2],inactive
same,Potency,[3],inactive
same,outcome,[4],inactive
same,outcome,[5],inactive
same,outcome,[8],inactive
same,Potency,[11],inactive
same,Potency,[9],inactive
same,Potency,[10],inactive
CCCCCC(C)N (configuration not stated),outcome,[1],inactive
same,Potency,[2],inactive
same,Potency,[3],inactive
same,outcome,[4],inactive
same,outcome,[5],inactive
same,Potency,[6],inactive
same,outcome,[8],inactive
same,Potency,[11],inactive
same,Potency,[9],inactive
same,Potency,[10],inactive
CC1=CCC(O)(C(C)C)CC1 (configuration not stated),outcome,[1],inactive
same,Potency,[2],inactive
same,Potency,[3],inactive
same,outcome,[4],inactive
same,outcome,[5],inactive
same,Potency,[6],inactive
same,Potency,[7],inactive
same,Potency,[11],inactive
same,Potency,[9],inactive
same,Potency,[10],inactive
CCCCCCCCCC[N+](C)(C)[O-],outcome,[1],inactive
same,Potency,[2],inactive
same,Potency,[3],inactive
same,outcome,[4],inactive
same,outcome,[5],inactive
same,outcome,[8],inactive
same,Potency,[12],inactive
same,Potency,[13],inactive
same,Potency,[9],inactive
same,Potency,[10],inactive
CCN[C@H]1C[C@H](C)S(=O)(=O)c2sc(S(N)(=O)=O)cc21,outcome,[1],inactive
same,Potency,[2],inactive
same,Potency,[3],inactive
same,outcome,[4],inactive
same,outcome,[5],inactive
same,Potency,[7],inactive
same,outcome,[8],inactive
same,Potency,[11],inactive
same,Potency,[9],inactive
same,Potency,[10],inactive
CCCCc1ccc2c(n1)[C@@H](c1ccc(OC)cc1C[C@H](C)C(=O)O)[C@H](C(=O)O)[C@H]2c1ccc2c(c1)OCO2,outcome,[1],inactive
same,Potency,[2],inactive
same,Potency,[3],inactive
same,outcome,[4],inactive
same,outcome,[5],inactive
same,Potency,[6],inactive
same,Potency,[7],inactive
same,outcome,[8],inactive
same,Potency,[11],inactive
same,Potency,[9],inactive
same,Potency,[10],inactive
CC(=O)N1C[C@H](O)C[C@H]1C(=O)O,outcome,[1],inactive
same,Potency,[2],inactive
same,Potency,[3],inactive
same,outcome,[4],inactive
same,outcome,[5],inactive
same,Potency,[6],inactive
same,Potency,[7],inactive
same,Potency,[11],inactive
same,Potency,[9],inactive
same,Potency,[10],inactive
O=[N+]([O-])c1ccc(/C=N\O)o1,outcome,[1],inactive
same,Potency,[2],inactive
same,Potency,[3],inactive
same,outcome,[4],inactive
same,outcome,[5],inactive
same,Potency,[6],inactive
same,outcome,[8],inactive
same,Potency,[9],inactive
same,Potency,[10],inactive
Cc1coc2ccccc2c1=O,outcome,[1],inactive
same,Potency,[2],inactive
same,outcome,[4],inactive
same,outcome,[5],inactive
same,outcome,[8],inactive
same,Potency,[11],inactive
same,Potency,[9],inactive
same,Potency,[10],inactive
C[C@@H]1CCC[C@H](C)N1,outcome,[1],inactive
same,Potency,[2],inactive
same,outcome,[4],inactive
same,outcome,[5],inactive
same,Potency,[6],inactive
same,Potency,[7],inactive
same,Potency,[12],inactive
same,Potency,[13],inactive
same,Potency,[11],inactive
same,Potency,[9],inactive
same,Potency,[10],inactive
CCCc1ncc(C[n+]2ccccc2C)c(N)n1,outcome,[1],inactive
same,Potency,[2],inactive
same,Potency,[3],inactive
same,outcome,[4],inactive
same,outcome,[5],inactive
same,outcome,[8],inactive
same,Potency,[9],inactive
same,Potency,[10],inactive
COc1cc2c(cc1OC)-c1cc3ccc(OC)c(OC)c3c[n+]1CC2,outcome,[1],inactive
same,Potency,[3],inactive
same,outcome,[4],inactive
same,outcome,[5],inactive
same,Potency,[12],34.7 µM (active)
same,Potency,[13],inactive
same,Potency,[9],inactive
CCCCCCC#CC(=O)OC,outcome,[1],inactive
same,Potency,[2],inactive
same,outcome,[4],inactive
same,outcome,[5],inactive
same,Potency,[6],inactive
same,Potency,[7],inactive
same,outcome,[8],inactive
same,Potency,[12],inactive
same,Potency,[13],inactive
same,Potency,[9],inactive
same,Potency,[10],inactive
O=S(=O)(O)c1cc(O)c(O)c(S(=O)(=O)O)c1,outcome,[1],inactive
same,Potency,[2],inactive
same,outcome,[4],inactive
same,outcome,[5],inactive
same,Potency,[6],inactive
same,Potency,[7],inactive
same,outcome,[8],inactive
same,Potency,[9],inactive
CN1[C@@H]2CC[C@H]1CC(OC(=O)C(O)c1ccccc1)C2 (some centres not stated),outcome,[1],inactive
same,Potency,[2],inactive
same,outcome,[4],inactive
same,outcome,[5],inactive
same,Potency,[7],inactive
same,Potency,[13],inactive
same,Potency,[11],inactive
same,Potency,[9],inactive
same,Potency,[10],inactive
C=CN1CCCCCC1=O,outcome,[1],inactive
same,Potency,[2],inactive
same,Potency,[3],inactive
same,outcome,[4],inactive
same,outcome,[5],inactive
same,outcome,[8],inactive
same,Potency,[11],inactive
same,Potency,[9],inactive
same,Potency,[10],inactive
CC(=O)c1ccc2ccccc2c1,outcome,[1],inactive
same,Potency,[2],inactive
same,outcome,[4],inactive
same,outcome,[5],inactive
same,Potency,[6],inactive
same,Potency,[7],inactive
same,outcome,[8],inactive
same,Potency,[9],inactive
same,Potency,[10],inactive
CC(C)C[C@@H](N)C(=O)O,"activity change, negative = cytotoxicity",[1],3.59% [at 19 µM]
same,"viability change, negative = cytotoxic",[2],1.15% [at 19 µM]
same,"viability change, negative = cytotoxic",[4],3.64% [at 19 µM]
same,"activity change, negative = cytotoxicity",[5],0.137% [at 19 µM]
same,"activity, negative = inhibition",[6],4.78% [at 19 µM]
same,"viability change, negative = cytotoxic",[8],-8.03% [at 19 µM]
same,"activity, negative = inhibition",[12],0.755% [at 19 µM]
same,activation,[13],-0.0839% [at 19 µM]
same,activation,[11],-1.78% [at 19 µM]
same,"activity change, negative = cytotoxicity",[9],2.77% [at 15.8 µM]
same,activation (H2AX phosphorylation),[10],-1.49% [at 31.6 µM]
Cc1ncc([C@@H](CCCCCCc2ccc3c(n2)NCCC3)CC(=O)O)cn1,outcome,[1],inactive
same,Potency,[2],0.109 µM (active)
same,Potency,[3],inactive
same,outcome,[4],inactive
same,outcome,[8],inactive
same,Potency,[9],inactive
same,Potency,[10],inactive
CC1=CC(=O)[C@H]2C[C@@H]1C2(C)C,outcome,[1],inactive
same,Potency,[2],inactive
same,outcome,[4],inactive
same,outcome,[5],inactive
same,Potency,[9],inactive
same,Potency,[10],inactive
C=C(C)C(=O)OCC(O)CO (configuration not stated),outcome,[1],inactive
same,Potency,[2],inactive
same,outcome,[4],inactive
same,outcome,[5],inactive
same,Potency,[6],inactive
same,Potency,[7],inactive
same,outcome,[8],inactive
same,Potency,[12],inactive
same,Potency,[13],inactive
same,Potency,[11],inactive
same,Potency,[9],inactive
same,Potency,[10],inactive
CC1(C)[C@@H]2CC[C@@]1(C)[C@H](O)C2,outcome,[1],inactive
same,Potency,[2],inactive
same,outcome,[4],inactive
same,outcome,[5],inactive
same,Potency,[11],inactive
same,Potency,[9],inactive
same,Potency,[10],inactive
